# Measured values reported in the supplement of paper PMC10849652.
# About 8,800 targets were measured; listed, in parts, are those with a hit and a random draw of the rest. About 0.5% of all pairs of compound and target were hits. Values without a mark were called inactive.
# How the values were obtained:
# Assay in all cases: log2 fold change, soluble protein after heating vs DMSO (PISA); higher = thermal stabilisation; K562 lysate, 10 uM; active = over 0.2 and 3.5 SD of the protein, either way, in both replicates (recomputed)
# erlotinib = compound: C#Cc1cccc(Nc2ncnc3cc(OCCOC)c(OCCOC)cc23)c1 [erlotinib]
# How it was run: (§1)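 Soluble protein was defined as the supernatant remaining after 21,000xg for 90 min, following pooling of heated aliquots and adjustment to 0.5% NP-40 at 4°C. Before that, crude K562 extract at 1 mg/mL protein in PBS pH 7.4 with 1 mM MgCl2 was treated with 10 μM compound for 30 min and heated for 3 min across 48°C-58°C. Quantification used TMTpro 16plex LC-MS/MS with channel sums equalised, and values are log-two fold changes in thermal stability relative to solvent controls from duplicates.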
# [1] = compound: C/C(=N\NC(=O)C1=CC(=CC=C1)S(=O)(=O)N2CCOCC2)/C3=C(C=CC(=C3)Cl)O
# How it was run: as §1
# [2] = compound: C1=CC(=CC=C1C2=NC3=C(N2)C=C(C=C3)C(=O)N)OC4=CC=C(C=C4)Cl
# How it was run: as §1
# [3] = compound: C1=CC2=C(C=CC(=C2)/C=C\3/C(=O)NC(=NCC4=CC=CS4)S3)N=C1
# How it was run: as §1
# [4] = compound: C1=CC2=NC=CN=C2C=C1/C=C/3\C(=O)NC(=O)S3
# How it was run: as §1
# [5] = compound: C1=CC=C(C=C1)C2=NC(=C(N2)C3=CC=NC=C3)C4=CC(=C(C=C4)Cl)O
# How it was run: as §1
# [6] = compound: C1=CC=C2C(=C1)C3=NNC4=CC=CC(=C43)C2=O
# How it was run: as §1
# [7] = compound: C1CCN(C1)C(=O)NC2=CC=CC(=C2)NC3=NC=C(C(=N3)NCCC4=CN=CN4)Br
# How it was run: as §1
# [8] = compound: C1CN(CCC1(CC2=CC=C(C=C2)Cl)N)C3=NC=NC4=C3C=CN4
# How it was run: as §1
# IRAK-1-4 Inhibitor I = compound: C1COCCN1CCN2C3=CC=CC=C3N=C2NC(=O)C4=CC(=CC=C4)[N+](=O)[O-] [IRAK-1-4 Inhibitor I]
# How it was run: as §1
# ibrutinib = compound: C=CC(=O)N1CCC[C@@H](n2nc(-c3ccc(Oc4ccccc4)cc3)c3c(N)ncnc32)C1 [ibrutinib]
# How it was run: as §1
# [9] = compound: CC(=O)c1cnc2ccc(-c3cc(Cl)c(O)c(Cl)c3)nc2c1N[C@H]1CC[C@H](CN(C)C)CC1
# How it was run: as §1
# ralimetinib = compound: CC(C)(C)Cn1c(N)nc2ccc(-c3[nH]c(C(C)(C)C)nc3-c3ccc(F)cc3)nc21 [ralimetinib]
# How it was run: as §1
# [10] = compound: CC(C)(O)CC(=O)NCCn1ccc2ncnc(Nc3ccc(Oc4cccc(C(F)(F)F)c4)c(Cl)c3)c21
# How it was run: as §1
# [11] = compound: CC(C)C1=C2N=C(C=C(N2N=C1)NCC3=CC=CC=C3)NCCCCCCN
# How it was run: as §1
# [12] = compound: CC1=C(C(CC(=O)N1)C2=CC=C(C=C2)C(F)(F)F)C(=O)NC3=C(C=C4C(=C3)C=NN4)F
# How it was run: as §1
# [13] = compound: CC1=C(C2=C(C=C1)C(=O)C3=CC=CC=C3N2CCCN)C
# How it was run: as §1
# [14] = compound: CC1=C(C=C(C=C1)NC(=O)C2=CC(=CC=C2)C(C)(C)C#N)NC3=CC4=C(C=C3)N=CN(C4=O)C
# How it was run: as §1
# [15] = compound: CC1=C(C=C(C=C1)NC(=O)C2=CC(=CC=C2)N(C)C)NC(=O)C3=CC=C(C=C3)O
# How it was run: as §1
# [16] = compound: CC1=CC=C(C=C1)SC2=C3C=C(SC3=CN=C2)C(=O)N
# How it was run: as §1
# Chain of UniProt Q49A26 (Q49A26 whole entry, looked up): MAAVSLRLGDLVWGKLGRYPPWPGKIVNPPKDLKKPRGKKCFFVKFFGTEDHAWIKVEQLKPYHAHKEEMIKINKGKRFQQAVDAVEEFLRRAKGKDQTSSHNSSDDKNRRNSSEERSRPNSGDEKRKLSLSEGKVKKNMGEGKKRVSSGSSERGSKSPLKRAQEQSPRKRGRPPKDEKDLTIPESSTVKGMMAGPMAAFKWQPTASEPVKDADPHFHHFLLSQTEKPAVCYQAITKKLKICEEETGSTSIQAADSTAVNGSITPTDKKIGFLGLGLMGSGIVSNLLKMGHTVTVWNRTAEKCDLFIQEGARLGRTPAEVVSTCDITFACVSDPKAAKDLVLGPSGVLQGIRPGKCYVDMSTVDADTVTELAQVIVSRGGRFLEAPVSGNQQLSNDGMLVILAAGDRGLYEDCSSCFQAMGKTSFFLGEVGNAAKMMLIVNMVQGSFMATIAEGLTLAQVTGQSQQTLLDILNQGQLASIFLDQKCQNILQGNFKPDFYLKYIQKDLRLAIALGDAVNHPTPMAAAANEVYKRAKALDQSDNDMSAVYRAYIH
# Chain of UniProt O15550 (O15550 whole entry, looked up): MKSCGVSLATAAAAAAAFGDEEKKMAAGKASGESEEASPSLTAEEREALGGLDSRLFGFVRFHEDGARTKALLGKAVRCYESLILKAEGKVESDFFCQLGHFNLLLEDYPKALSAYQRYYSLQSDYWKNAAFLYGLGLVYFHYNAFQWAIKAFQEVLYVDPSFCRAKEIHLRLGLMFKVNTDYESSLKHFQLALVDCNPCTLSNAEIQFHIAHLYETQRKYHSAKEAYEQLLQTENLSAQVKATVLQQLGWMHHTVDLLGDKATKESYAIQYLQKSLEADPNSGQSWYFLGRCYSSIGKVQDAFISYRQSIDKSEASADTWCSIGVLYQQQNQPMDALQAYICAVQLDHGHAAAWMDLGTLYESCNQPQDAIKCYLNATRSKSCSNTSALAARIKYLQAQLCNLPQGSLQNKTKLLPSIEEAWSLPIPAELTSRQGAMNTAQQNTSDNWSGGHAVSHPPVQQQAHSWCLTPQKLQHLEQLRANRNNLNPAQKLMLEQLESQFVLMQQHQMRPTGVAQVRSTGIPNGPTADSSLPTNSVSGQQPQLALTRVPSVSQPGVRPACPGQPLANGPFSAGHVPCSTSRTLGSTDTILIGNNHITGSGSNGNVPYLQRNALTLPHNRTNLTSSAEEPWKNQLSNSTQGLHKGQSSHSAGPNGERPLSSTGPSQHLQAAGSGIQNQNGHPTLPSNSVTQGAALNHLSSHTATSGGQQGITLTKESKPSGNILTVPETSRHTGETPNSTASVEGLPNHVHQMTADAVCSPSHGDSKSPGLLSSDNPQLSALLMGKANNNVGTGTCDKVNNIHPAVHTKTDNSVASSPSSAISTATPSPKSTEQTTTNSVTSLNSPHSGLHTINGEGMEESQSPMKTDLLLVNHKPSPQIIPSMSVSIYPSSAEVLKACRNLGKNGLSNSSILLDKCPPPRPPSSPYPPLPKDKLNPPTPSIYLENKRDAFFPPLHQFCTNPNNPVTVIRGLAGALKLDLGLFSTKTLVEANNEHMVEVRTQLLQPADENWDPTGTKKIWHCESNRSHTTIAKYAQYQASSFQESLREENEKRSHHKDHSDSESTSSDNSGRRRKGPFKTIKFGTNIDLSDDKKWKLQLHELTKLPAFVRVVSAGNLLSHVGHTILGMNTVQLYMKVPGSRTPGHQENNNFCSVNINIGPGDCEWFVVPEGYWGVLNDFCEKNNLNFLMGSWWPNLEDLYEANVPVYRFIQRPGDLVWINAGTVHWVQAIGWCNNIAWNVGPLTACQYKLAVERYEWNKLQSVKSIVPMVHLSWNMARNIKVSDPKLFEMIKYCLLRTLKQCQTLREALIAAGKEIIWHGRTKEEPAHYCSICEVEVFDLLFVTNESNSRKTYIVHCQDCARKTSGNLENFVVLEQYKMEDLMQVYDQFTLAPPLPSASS
# Chain of UniProt O14979 (O14979 whole entry, looked up): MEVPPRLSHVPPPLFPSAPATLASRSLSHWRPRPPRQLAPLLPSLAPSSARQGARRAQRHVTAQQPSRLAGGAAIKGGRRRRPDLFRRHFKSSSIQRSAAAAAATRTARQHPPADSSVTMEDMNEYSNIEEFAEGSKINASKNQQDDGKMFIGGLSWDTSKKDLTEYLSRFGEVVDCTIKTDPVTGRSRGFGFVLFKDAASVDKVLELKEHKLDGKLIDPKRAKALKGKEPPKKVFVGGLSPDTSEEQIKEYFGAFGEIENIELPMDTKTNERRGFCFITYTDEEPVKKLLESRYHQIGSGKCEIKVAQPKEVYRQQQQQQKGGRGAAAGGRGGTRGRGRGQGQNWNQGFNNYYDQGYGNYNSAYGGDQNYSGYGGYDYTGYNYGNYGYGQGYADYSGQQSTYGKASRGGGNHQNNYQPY
# Chain of UniProt P11142 (P11142 whole entry, looked up): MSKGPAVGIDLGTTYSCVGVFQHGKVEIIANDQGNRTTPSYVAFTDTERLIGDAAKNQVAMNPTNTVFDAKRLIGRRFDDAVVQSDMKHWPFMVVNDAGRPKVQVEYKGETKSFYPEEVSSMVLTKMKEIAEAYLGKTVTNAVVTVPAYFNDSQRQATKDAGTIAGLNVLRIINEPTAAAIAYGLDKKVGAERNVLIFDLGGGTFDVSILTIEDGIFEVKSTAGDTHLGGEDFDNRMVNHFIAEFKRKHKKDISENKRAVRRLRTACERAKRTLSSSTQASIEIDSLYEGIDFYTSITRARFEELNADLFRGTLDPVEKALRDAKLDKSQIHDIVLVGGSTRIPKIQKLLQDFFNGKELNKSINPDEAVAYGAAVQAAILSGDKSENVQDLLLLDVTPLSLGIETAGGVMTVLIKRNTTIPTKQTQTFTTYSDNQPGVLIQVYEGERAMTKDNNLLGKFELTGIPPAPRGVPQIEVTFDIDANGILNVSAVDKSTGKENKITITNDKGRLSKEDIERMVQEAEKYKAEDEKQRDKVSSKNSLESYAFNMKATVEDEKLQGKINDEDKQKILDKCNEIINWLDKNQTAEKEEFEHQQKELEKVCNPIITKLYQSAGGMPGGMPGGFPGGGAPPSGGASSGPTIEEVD
# Chain of UniProt P19367 (P19367 whole entry, looked up): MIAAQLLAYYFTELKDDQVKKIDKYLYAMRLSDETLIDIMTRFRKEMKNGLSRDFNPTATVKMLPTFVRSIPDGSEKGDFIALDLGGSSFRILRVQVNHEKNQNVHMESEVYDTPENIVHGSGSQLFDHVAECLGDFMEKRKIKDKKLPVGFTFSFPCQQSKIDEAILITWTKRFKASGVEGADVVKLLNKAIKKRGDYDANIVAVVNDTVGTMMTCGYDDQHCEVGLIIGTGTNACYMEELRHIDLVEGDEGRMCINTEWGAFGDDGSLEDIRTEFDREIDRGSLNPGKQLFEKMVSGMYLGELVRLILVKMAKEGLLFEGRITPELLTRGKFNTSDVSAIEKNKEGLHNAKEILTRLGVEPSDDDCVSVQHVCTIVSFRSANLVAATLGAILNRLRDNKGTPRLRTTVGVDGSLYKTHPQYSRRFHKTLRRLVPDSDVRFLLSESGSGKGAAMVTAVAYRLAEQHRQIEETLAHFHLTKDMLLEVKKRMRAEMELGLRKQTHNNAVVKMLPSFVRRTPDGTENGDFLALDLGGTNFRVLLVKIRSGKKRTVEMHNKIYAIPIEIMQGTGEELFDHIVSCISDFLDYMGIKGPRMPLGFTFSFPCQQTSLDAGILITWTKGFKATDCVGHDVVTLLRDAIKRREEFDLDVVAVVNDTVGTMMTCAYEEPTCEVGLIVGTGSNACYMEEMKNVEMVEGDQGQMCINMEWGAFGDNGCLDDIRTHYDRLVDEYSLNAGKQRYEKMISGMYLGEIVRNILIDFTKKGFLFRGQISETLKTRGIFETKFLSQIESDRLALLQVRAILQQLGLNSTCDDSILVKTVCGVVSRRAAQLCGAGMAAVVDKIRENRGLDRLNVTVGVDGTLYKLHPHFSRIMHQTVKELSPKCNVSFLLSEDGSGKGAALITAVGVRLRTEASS
# Chain of UniProt Q53GQ0 (Q53GQ0 whole entry, looked up): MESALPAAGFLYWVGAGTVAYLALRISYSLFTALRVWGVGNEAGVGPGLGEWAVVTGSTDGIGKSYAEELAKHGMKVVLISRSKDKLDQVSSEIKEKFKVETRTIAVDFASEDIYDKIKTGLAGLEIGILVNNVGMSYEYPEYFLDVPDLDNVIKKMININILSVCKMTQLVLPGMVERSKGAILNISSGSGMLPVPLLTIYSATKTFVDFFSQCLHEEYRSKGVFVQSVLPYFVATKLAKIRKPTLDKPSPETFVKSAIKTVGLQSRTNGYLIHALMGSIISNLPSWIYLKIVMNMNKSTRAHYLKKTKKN
# Chain of UniProt Q9NVR2 (Q9NVR2 whole entry, looked up): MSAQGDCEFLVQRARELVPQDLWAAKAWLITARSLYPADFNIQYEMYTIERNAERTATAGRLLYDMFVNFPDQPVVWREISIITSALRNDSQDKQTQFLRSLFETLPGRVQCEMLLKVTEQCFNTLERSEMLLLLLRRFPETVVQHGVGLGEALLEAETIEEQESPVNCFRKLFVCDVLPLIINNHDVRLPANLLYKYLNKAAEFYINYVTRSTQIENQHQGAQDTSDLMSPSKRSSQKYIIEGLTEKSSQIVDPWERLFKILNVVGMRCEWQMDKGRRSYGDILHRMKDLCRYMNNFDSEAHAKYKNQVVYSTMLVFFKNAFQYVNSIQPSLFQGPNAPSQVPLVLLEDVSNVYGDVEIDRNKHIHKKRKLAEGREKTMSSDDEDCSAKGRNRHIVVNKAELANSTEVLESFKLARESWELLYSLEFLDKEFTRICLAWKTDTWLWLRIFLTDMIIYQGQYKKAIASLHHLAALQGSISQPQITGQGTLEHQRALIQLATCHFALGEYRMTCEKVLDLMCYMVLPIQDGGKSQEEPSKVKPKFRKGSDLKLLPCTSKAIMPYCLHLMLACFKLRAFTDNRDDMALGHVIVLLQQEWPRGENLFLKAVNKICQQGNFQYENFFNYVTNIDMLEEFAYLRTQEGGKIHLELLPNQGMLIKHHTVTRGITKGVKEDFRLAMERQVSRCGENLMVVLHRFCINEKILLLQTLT
Target,log2 fold change (erlotinib),log2 fold change [1],log2 fold change [2],log2 fold change [3],log2 fold change [4],log2 fold change [5],log2 fold change [6],log2 fold change [7],log2 fold change [8],log2 fold change (IRAK-1-4 Inhibitor I),log2 fold change (ibrutinib),log2 fold change [9],log2 fold change (ralimetinib),log2 fold change [10],log2 fold change [11],log2 fold change [12],log2 fold change [13],log2 fold change [14],log2 fold change [15],log2 fold change [16]
HSD17B12 (UniProt Q53GQ0),-0.018,-0.026,-0.03,-0.018,0.036,0.006,-0.006,-0.022,0.047,0.03,-0.016,0.004,-0.026,0.048,0.069,0,0.024,-0.036,0.049,0.003
GLYR1 (UniProt Q49A26),0.025,0.061,-0.018,0.021,0.041,0.029,-0.01,0.11,0.035,0.006,0.113,0.017,0.038,-0.15,0.033,0.07,-0.339 (active),0.126,0.106,0.032
HSPA8 (UniProt P11142),-0.022,0.003,0.008,0.002,-0.028,-0.004,0.038,0.016,-0.009,-0.008,-0.02,-0.002,-0.015,-0.003,0.001,-0.022,0.005,-0.013,-0.002,0.009
HK1 isoform 2 (UniProt P19367),-0.027,-0.006,0.009,0.006,0.007,0.007,-0.006,0.001,0.014,-0.002,-0.007,0.005,-0.008,0.021,-0.029,-0.029,0.025,0.023,0.016,0.008
INTS10 (UniProt Q9NVR2),0.008,0.056,-0.001,0.061,-0.044,0.026,-0.061,-0.006,0.044,-0.004,0.079,0.021,0.01,-0.02,-0.023,0.036,0,0.002,-0.014,0.036
KDM6A (UniProt O15550),-0.022,-0.039,0.061,0,0.006,0.023,-0.064,0.004,0.045,0.017,-0.007,0.012,0.003,-0.028,0.025,-0.007,-0.065,0.009,-0.004,0.022
HNRNPDL (UniProt O14979),-0.013,0.026,0.009,-0.008,0.024,0.038,0.008,0.006,0.014,-0.008,0,-0.692 (active),-0.027,0.014,-0.011,0.013,-0.016,0.111,-0.011,0
HECTD4 (UniProt J3KPF0),0.076,-0.002,0.035,-0.125,-0.02,0.024,-0.055,-0.027,0.01,-0.009,0.017,-0.024,0.001,0.007,-0.032,-0.028,-0.036,0.032,0.021,0.009
